The subject of assay [1] is Plasmodium falciparum Sir2 (PF13_0152, Sir2A). Put plainly: pfSir2 binders on small-molecule microarrays, primary screen, biochemical, small-molecule microarray, 635 nm fluorescence (AID 1098).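 Further: score merges spot fluorescence intensity with its signal-to-noise ratio.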 Particulars: small-molecule microarray binding, fluorescence 635 nm; higher = more signal.
Assay [2] is described as follows: small-molecule microarray binders of probe aDKK1, primary screen, biochemical, biotinylated probe, 635/667 nm fluorescence (AID 1099).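 Further: score merges 667nm spot fluorescence with signal to noise across triplicate slides; reference of the scale not given here.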 Particulars: higher = more signal.
Assay [3] in a line: small-molecule microarray binders of probe aCHRDL2, primary screen, biochemical, biotinylated probe, 635/667 nm fluorescence (AID 1100). Particulars: higher = more signal.
Assay [4] can be described thus: splicing luciferase reporter signal modulators, primary screen, spliceosome inhibition project, cell-based, HEK293, splice +/- reporter (AID 1101).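 Further: HEK293 cells carrying a splicing-competent luciferase reporter gene; test concentration not given here.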 Particulars: luminescence, 24 h, higher = more signal, called active from +8 up or from −8 down. (Reporter assays use an easily measured gene product as a stand-in for the process of interest.)
The target of assay [5] is Fibroblast growth factor 10 (Homo sapiens) (UniProt O15520). Briefly: FGF10 binders on small-molecule microarrays, primary screen, biochemical, small-molecule microarray, 635 nm fluorescence (AID 1102). The settings on record: FGF10 binding, fluorescence 635 nm, higher = more signal.
In assay [6] the test system is glycogen synthase kinase-3 (GSK3A per assay name; protocol says GSK3B). Briefly: GSK3 binders on small-molecule microarrays, primary screen, biochemical, small-molecule microarray, 635 nm fluorescence, GSK3A (AID 1103). Further: the record names both GSK3A and GSK3B. Particulars: small-molecule microarray binding, fluorescence 635 nm; higher = more signal.
Assay [7] addresses Epidermal growth factor receptor (Homo sapiens) (UniProt P00533). Briefly: EGFR binders on small-molecule microarrays, primary screen, biochemical, small-molecule microarray, 635 nm fluorescence (AID 1104).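 Further: score merges 667 nm emission intensity with spot signal to noise over triplicate slides.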 Particulars: EGFR binding, higher = more signal.
For assay [8], the target named is Follistatin-related protein 3 (Homo sapiens) (UniProt O95633). Briefly: FSTL3 binders on small-molecule microarrays, primary screen, biochemical, small-molecule microarray, 635 nm fluorescence (AID 1105).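 Further: score merges emission near 667 nm and signal to noise per printed spot across three slides.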 The settings on record: FSTL3 binding, higher = more signal.
Assay [9] addresses Dickkopf-related protein 1 (Homo sapiens) (UniProt O94907). Briefly: DKK1 binders on small-molecule microarrays, primary screen, biochemical, small-molecule microarray, 635 nm fluorescence scan (AID 1106).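 Further: score merges emission near 667 nm with signal to noise over three replicate slides.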 Particulars: DKK1 binding, higher = more signal.
Assay [10] has as its system Inhibin beta A chain (activin A). Briefly: INHBA (activin A) binders on microarrays, primary screen, biochemical, small-molecule microarray, 635 nm fluorescence scan (AID 1107).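 Further: mouse activin A protein probed at 4.33 µg/mL on printed slides; score merges bound-protein fluorescence near 667 nm with spot signal-to-noise.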 The settings on record: small-molecule microarray binding, higher = more signal.

Each structure is given as a SMILES string. Active and inactive are the calls of the source.

Dickkopf-related protein 1 (Homo sapiens), sequence (O94907 whole entry, looked up): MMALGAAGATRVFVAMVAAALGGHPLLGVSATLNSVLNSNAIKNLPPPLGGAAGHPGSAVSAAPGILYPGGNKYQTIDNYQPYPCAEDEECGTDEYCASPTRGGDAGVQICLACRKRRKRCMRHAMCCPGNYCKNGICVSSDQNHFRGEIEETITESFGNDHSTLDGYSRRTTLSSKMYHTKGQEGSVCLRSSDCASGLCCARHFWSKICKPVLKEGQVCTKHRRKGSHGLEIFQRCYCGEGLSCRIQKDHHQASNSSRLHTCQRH
Follistatin-related protein 3 (Homo sapiens), sequence (O95633 whole entry, looked up): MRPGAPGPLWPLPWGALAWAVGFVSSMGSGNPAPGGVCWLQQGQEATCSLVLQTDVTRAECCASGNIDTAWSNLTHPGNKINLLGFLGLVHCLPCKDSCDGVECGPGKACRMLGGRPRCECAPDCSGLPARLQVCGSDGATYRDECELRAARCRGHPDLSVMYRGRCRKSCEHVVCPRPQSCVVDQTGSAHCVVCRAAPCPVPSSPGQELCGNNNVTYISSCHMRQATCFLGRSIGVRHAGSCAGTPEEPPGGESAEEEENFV
Fibroblast growth factor 10 (Homo sapiens), sequence (O15520 whole entry, looked up): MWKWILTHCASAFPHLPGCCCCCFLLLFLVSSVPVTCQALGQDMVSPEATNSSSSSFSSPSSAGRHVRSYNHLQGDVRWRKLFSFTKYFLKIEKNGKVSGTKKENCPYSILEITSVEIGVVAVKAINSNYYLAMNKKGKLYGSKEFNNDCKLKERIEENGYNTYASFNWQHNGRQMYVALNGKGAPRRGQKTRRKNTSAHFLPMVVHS
Epidermal growth factor receptor (Homo sapiens), sequence (P00533 whole entry, looked up): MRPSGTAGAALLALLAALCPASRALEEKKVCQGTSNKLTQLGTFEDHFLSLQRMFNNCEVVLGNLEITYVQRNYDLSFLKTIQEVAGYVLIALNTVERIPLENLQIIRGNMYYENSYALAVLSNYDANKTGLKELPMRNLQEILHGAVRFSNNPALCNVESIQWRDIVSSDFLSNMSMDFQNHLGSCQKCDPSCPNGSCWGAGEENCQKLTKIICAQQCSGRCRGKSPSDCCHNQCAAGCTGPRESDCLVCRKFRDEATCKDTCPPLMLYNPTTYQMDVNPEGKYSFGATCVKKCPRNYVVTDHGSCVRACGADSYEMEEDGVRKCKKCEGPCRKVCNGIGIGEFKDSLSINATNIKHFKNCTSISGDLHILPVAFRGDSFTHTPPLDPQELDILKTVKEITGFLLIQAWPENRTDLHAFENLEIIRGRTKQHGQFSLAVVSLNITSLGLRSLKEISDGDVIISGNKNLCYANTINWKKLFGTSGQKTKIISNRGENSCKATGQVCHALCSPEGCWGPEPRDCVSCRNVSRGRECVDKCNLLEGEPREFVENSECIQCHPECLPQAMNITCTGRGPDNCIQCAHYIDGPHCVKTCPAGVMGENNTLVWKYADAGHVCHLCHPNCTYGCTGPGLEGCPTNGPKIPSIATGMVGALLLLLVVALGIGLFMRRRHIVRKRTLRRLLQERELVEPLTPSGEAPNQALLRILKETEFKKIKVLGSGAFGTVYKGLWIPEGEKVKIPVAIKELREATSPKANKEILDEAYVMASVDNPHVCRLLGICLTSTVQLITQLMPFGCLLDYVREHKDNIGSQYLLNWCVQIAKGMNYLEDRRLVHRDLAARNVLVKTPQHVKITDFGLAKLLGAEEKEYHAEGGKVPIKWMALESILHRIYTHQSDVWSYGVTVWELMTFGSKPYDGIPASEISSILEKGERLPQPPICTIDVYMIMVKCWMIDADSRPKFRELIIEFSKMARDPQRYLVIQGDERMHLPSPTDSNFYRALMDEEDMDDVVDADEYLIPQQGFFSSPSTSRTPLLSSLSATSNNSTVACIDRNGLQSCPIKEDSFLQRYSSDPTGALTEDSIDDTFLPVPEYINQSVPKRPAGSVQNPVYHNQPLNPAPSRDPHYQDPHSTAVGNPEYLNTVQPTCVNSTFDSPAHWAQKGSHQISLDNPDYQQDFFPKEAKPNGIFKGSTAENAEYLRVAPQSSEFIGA

Turning to `CC1(C)[C@@H]2CC(C(O)C3C=CC4C(=O)N(c5ccccc5)C(=O)C4N3Nc3ccccc3F)=C[C@@H]1C2` (stereo not given in full), the composite z-score was 1.4 in assay [1]; 0.26 in assay [2]; 0.471 in assay [3]; 1.34 in assay [5]; 1.31 in [6]; 0.4 in assay [7]. Further, the composite z-score was 1.31 in [8], 0.122 in assay [9] and 0.603 in assay [10]. For the same compound, the z-score in assay [4] is -1.75 (inactive).

Consider `CN(C)CCCC[C@@H]1NC(=O)[C@H]2C[C@@H](C(=O)NCCCCCCNC(=O)CS)[C@@H](c3ccc(O)cc3)N2C1=O`, for which the composite z-score in [1] is 1.74; in [2], -0.172; in assay [3], 0.314; in assay [5], -0.31; in assay [6] it was -0.323; in assay [7], 0.0264. The composite z-score in [8] was 1.27; in assay [9] it was -0.17; in assay [10], 0.947. For the same compound, the z-score in [4] is -0.296 (inactive).

In the case of `Cc1ccc(S[C@]2(C(=O)NCCN3CCOCC3)CC(=O)N(C3Cc4ccccc4C3)[C@@H]2c2ccc(CO)cc2)cc1`, the composite z-score was 1.48 in assay [1]; 0.0662 in assay [2]; 0.64 in [3]; -0.644 in assay [5]; -1.2 in assay [6]; -1 in assay [7]. Moreover, the composite z-score in assay [8] is -0.804; in assay [9], -0.866; in [10], 0.345. Moreover, in assay [4], the z-score is -0.0221 (inactive).

In the case of `COC(=O)[C@]1(Cc2ccccc2N=[N+]=[N-])N=C(c2ccc(OCCCO)cc2)O[C@@H]1c1ccccc1`, the composite z-score in assay [1] was 1.12; in assay [2], 0.974; in assay [3] it was 1.12; in assay [5] it was -0.261; in assay [6] it was 0.196; in [7], -0.355. Besides, the composite z-score in assay [8] was -0.105; in assay [9], -0.932; in [10], 0.897. Also, the z-score in assay [4] is 9.3 (active).

On to `CN(C)C(=O)[C@@]1(CCC(=O)OC(C)(C)C)N=C(c2ccc(OCCCO)cc2)O[C@H]1c1ccccc1N=[N+]=[N-]`, for which the composite z-score was determined as 1.33 in assay [1]; 0.813 in assay [2]; 0.837 in [3]; 1.46 in assay [5]; 0.253 in [6]; 0.334 in assay [7]. The composite z-score was 1.4 in [8], 0.648 in assay [9] and 0.707 in [10]. The z-score in [4] was 0.101 (inactive).

For `O=C1O[C@H](c2ccccc2)[C@H](c2ccccc2)N2[C@H]1[C@@H](C(=O)N1CCN(c3ncccn3)CC1)[C@]1(C(=O)Nc3ccc(C#CCCO)cc31)[C@H]2c1ccccc1OCCO`, the composite z-score in assay [1] amounted to 1.24; in [2], 0.0649; in [3], 0.447; in assay [5] it was 1.15; in assay [6], 1.11; in assay [7], 0.282. Moreover, the composite z-score was 0.501 in [8], 0.525 in [9] and -0.14 in assay [10]. Also, in [4], the z-score is 0.105 (inactive).

On to `O=C(Nc1cc(Br)ccc1C(=O)NCc1cccc(O)c1)c1ccccc1`, for which the composite z-score was 0.487 in assay [1]; 0.429 in assay [2]; -0.339 in assay [3]; 0.394 in assay [5]; 0.476 in [6]; 0.379 in [7]. Besides, the results for the composite z-score in assay [8], in assay [9] and in assay [10] were 0.148, 0.257 and -0.0621, respectively. The z-score in [4] was -0.419 (inactive).

Consider `C=CCOC(=O)[C@@H]1[C@H]2C(=O)O[C@H](c3ccccc3)[C@H](c3ccccc3)N2[C@H](c2ccc(OCCOC(=O)[C@@H]3C[C@@H]4C(=O)N[C@@H](CCCCNC(C)=O)C(=O)N4[C@@H]3c3ccc(O)cc3)cc2)[C@@]12C(=O)Nc1ccc(I)cc12`, for which the composite z-score in assay [1] was 1.58; in [2], -0.219; in assay [3] it was -0.249; in [5] it was 1.43; in assay [6], 1.27; in assay [7], 1.12. Also, the composite z-score in assay [8] came to 1.35; in assay [9], 0.616; in assay [10] it was 0.499. The z-score in assay [4] is 0.0887 (inactive).

For the compound `Cc1cc(C)c(C(O)C2C=CC3C(=O)N(c4ccccc4)C(=O)C3N2Nc2ccccc2)c(C)c1` (stereo not given), the composite z-score in assay [1] was 1.52; in assay [2] it was 1.17; in assay [3], 0.849; in assay [5], 0.964; in [6], 1.2; in assay [7], 0.403. Also, the composite z-score in [8] was 0.939; in assay [9] it was -0.167; in [10], 0.242. For the same compound, the z-score in assay [4] was -0.62 (inactive).

`O=C1C2C=CC(C(O)c3cccc4ccccc34)N(Nc3ccccc3)C2C(=O)N1c1ccccc1` (stereo not given): the composite z-score turned out to be 1.54 in assay [1]; 1.33 in assay [2]; 0.945 in [3]; 1.09 in [5]; 1.28 in assay [6]; 0.346 in assay [7]. The composite z-score amounted to 1.43 in assay [8], 0.0156 in assay [9] and 1.15 in assay [10]. Besides, the z-score in assay [4] was -0.272 (inactive).

Turning to `CCCC[C@@H](O)C1=C(COc2ccccc2)Cn2c(=O)n(-c3ccccc3)c(=O)n2[C@H]1CO`, the composite z-score in assay [1] is -0.229; in assay [2], -0.396; in assay [3] it was -0.444; in assay [5] it was 0.217; in assay [6], 0.106; in assay [7], 0.111. Also, the composite z-score in assay [8] is -0.423; in [9], -0.0681; in assay [10], 0.606. For the same compound, the z-score in [4] was -2.11 (inactive).

For `COC(=O)[C@@]1(Cc2ccc(F)cc2)[C@@H]2[C@@H](CC(=O)[C@H]2CC(=O)C(=O)N2CCCC2)CN1C(=O)c1ccccc1`, the composite z-score in assay [1] is 1.16; in [2] it was 0.942; in assay [3] it was 0.807; in [5], 1.11; in assay [6], 1.3; in assay [7], -0.121. In addition, the figures for the composite z-score in assay [8], in assay [9] and in assay [10] were 1.02, -0.0822 and 0.85, respectively. For the same compound, the z-score in assay [4] is -0.98 (inactive).

On to `C[N+](C)(C)CCCCCCNC(=O)[C@H]1C[C@H]2C(=O)N3CCC[C@H]3C(=O)N2[C@H]1c1cccc(OCCO)c1`, for which the composite z-score in [1] is 1.66; in assay [2] it was 0.273; in assay [3], -0.155; in [5], 0.755; in assay [6], 1.23; in assay [7], 0.907. Moreover, the values for the composite z-score in [8], in [9] and in assay [10] were 1.3, 0.705 and 0.959, respectively. For the same compound, the z-score in assay [4] is 0.592 (inactive).

Regarding `CC(C)N1CC=CC23O[C@@H]4C=CCOC(=O)[C@@H]4[C@H]2C(=O)N(CCCCCCO)[C@@H]3C1=O` (stereo not given in full), the composite z-score in [1] was 1.99; in assay [2] it was -0.284; in assay [3], 0.143; in assay [5], 0.636; in [6], -0.826; in assay [7] it was -0.997. Besides, the composite z-score is -0.483 in assay [8], -0.959 in assay [9] and 0.741 in assay [10]. In addition, the z-score in assay [4] was -0.594 (inactive).

As for `C=CCNC(=O)[C@H]1[C@@H]2C(=O)O[C@@H](c3ccccc3)[C@@H](c3ccccc3)N2[C@@H](c2ccc(OCCO)cc2)[C@]12C(=O)N(C(=O)OCCOC)c1ccc(C#CC3=CCCCC3)cc12`, the composite z-score in assay [1] is 1.39; in [2], 0.0825; in assay [3], -0.0093; in [5] it was 1.17; in assay [6], 1.31; in [7] it was 0.475. Also, the composite z-score in assay [8] worked out at 1.11; in assay [9] it was 0.522; in assay [10] it was 0.373. The z-score in assay [4] was -1.98 (inactive).

For `O=C1NC(=O)C2C1C=CC(C(O)c1ccc(-c3ccccc3)s1)N2Nc1ccccn1` (stereo not given), the composite z-score in assay [1] was 0.115; in assay [2] it was 1.09; in assay [3], 1.25; in assay [5] it was 0.475; in assay [6], -0.316; in [7], 0.559. Besides, the values for the composite z-score in assay [8], in assay [9] and in [10] were 0.561, 0.664 and 1.18, respectively. For the same compound, the z-score in assay [4] is 1.56 (inactive).
